Data from PubChem BioAssay (NCATS).
Records with an inconclusive call do not appear. Active and inactive are the calls of the source. Unless noted, calls come from the whole dose curve; as a rule, active = well fitted curve in the direction sought with a large enough effect; inconclusive = small, poorly fitted or top-dose-only effect, or another doubt; inactive = no such curve, though single readings can be large; an effect the other way counts as inactive or inconclusive.

Tests used:
[1] = qHTS for Inhibitors of Plasmodium falciparum (DD2) proliferation (AID 504314);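 note: parasite DNA measured by SYBR Green fluorescence after red cell lysis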
In short: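 Parasite proliferation measured as SYBR Green signal from Plasmodium DNA, mature erythrocytes lacking DNA. 72 h incubation, 37C; activity scaled between vehicle and 0.29 uM artemisinin, with correction from vehicle-only plates.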

[2] = qHTS for Inhibitors of Plasmodium falciparum (GB4) proliferation (AID 504315); note: nearly all actives have a fitted effect of over 50% in size
In short: (§1)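 Parasite growth measured as SYBR Green DNA fluorescence (ex 485, em 535 nm) after overnight lysis following 72 h culture at 37 °C, 0.3% parasitemia, 2.5% hematocrit. Values normalized against DMSO and 0.29 uM artemisinin controls, with plate-stack correction.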

[3] = qHTS for Inhibitors of Plasmodium falciparum (7G8) proliferation (AID 504316); note: series mostly up to about 6.7 µM; nearly all actives have a fitted effect of over 65% in size
In short: as §1

[4] = qHTS for Inhibitors of Plasmodium falciparum (HB3) proliferation (AID 504318); note: nearly all actives have a fitted effect of over 60% in size
In short: as §1

[5] = qHTS for Inhibitors of Plasmodium falciparum (CP250) proliferation (AID 504320)
In short: as §1

[6] = target: Atrial natriuretic peptide receptor 1 (Homo sapiens) (UniProt P16066); test: Natriuretic polypeptide receptor (hNpr1) antagonism - Pilot CMLD screen (AID 1347052; calls by dose curve;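 note: HEK293 cells with hNpr1 stimulated by hNppA peptide at 0.1 nM; cGMP level read as GloSensor luciferase luminescence after agonist stimulation; series mostly up to about 9.2 µM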)
Atrial natriuretic peptide receptor 1 (Homo sapiens), sequence (P16066 whole entry, looked up): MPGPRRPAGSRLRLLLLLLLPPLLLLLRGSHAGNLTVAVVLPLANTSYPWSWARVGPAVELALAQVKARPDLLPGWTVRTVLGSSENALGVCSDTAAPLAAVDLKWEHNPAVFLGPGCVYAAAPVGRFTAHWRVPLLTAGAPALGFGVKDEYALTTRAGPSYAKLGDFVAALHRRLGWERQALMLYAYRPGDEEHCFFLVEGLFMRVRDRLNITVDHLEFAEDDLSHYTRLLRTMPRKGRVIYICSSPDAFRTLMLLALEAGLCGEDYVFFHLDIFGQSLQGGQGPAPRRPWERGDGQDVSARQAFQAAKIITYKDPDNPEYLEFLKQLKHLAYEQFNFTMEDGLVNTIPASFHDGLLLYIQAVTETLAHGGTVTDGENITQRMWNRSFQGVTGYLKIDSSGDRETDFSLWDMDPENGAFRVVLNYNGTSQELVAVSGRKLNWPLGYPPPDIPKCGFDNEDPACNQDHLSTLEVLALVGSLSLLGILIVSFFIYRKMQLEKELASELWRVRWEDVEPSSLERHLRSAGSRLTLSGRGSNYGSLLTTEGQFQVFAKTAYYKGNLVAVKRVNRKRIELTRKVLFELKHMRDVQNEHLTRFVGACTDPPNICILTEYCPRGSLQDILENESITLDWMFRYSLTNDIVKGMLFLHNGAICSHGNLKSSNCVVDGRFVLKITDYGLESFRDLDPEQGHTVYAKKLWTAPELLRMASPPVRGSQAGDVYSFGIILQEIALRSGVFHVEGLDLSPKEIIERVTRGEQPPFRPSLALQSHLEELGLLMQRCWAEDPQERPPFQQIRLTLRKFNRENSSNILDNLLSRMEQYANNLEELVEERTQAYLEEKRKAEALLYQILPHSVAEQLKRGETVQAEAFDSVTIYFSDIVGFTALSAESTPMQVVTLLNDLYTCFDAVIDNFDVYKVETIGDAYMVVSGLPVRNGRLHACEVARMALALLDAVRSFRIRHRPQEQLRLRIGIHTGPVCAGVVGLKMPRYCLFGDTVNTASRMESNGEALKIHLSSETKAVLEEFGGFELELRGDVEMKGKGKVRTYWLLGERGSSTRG

Measured: Potency

COC(=O)CC=C[C@@H](C)[C@@H](C=NOC[C@@H](O)COCc1ccco1)OC
inactive: all assays above

COc1ccc(-c2nc(-c3ccccc3)oc2Nc2c(C)cccc2C)cc1
inactive: all assays above

COCC(=O)N1CCc2nc(-c3ccccc3)c3c(c2C1)CO[C@@H](C)C3
inactive: all assays above

CCC(=O)OC1(C)C(=O)C=C2C=C(CCCC(=O)OC)OC=C2C1=O (centres undefined)
inactive: all assays above

CC1(O)C(=O)C=C2C=C(c3ccc(C#N)cc3)OC=C2C1=O (centres undefined)
inactive: all assays above

C=CCN1C(=O)[C@@]2(CC(C)=CC[C@@H](C)O2)c2c(Br)cccc21
inactive: all assays above

CCOC(=O)NN=C1C[C@@H](O)[C@@H](O)[C@@H]2[C@H]3C(=O)N([C@@H](C)c4ccccc4)C(=O)[C@@H]3CC[C@H]12
inactive: all assays above

Cc1noc(C)c1S(=O)(=O)N1CCc2nc(COc3ccccc3)c3c(c2C1)CO[C@@H](C)C3
inactive: all assays above

COc1ccc2c(c1)C(=O)[C@@H](OC(=O)Nc1cc(OC)c(OC)c(OC)c1)[C@H](c1ccc(OC)c(Br)c1)O2
inactive: all assays above

CC(C)CON=C1C[C@@H](O)[C@@H](O)[C@@H]2[C@H]3C(=O)N(Cc4ccc5c(c4)OCO5)C(=O)[C@@H]3CC[C@H]12
inactive: all assays above

C=CCN1C(=O)CC[C@@]23C1=NC(C(=O)OC)=C(C(=O)OC)[C@@H]2N(C)c1ccccc13
inactive: all assays above

O=C(C=Cc1ccccc1)c1ccccc1O
inactive: all assays above

CCOC(=O)CNC(=O)O[C@@H]1C(=O)c2cc(OC)ccc2O[C@H]1c1cccc(OC)c1
inactive: all assays above

C[C@H]1CC[C@H]2C(=O)O[C@H](CO)CN2[C@H]1c1ccc(Br)cc1
inactive: all assays above
